High-throughput results from PubChem BioAssay.
G9a inh = qHTS Assay for Inhibitors of Histone Lysine Methyltransferase G9a; Histone-lysine N-methyltransferase EHMT2 (Homo sapiens), Q96KQ7; G9a H3K9 monomethylation, AlphaScreen, 2 h; Potency, µM (titrated, usually from 102 µM), for inactives: at the top dose activity, negative = inhibition, hits mostly inhibitors; 350,000 compounds, 8.8% hits; AID 504332, 2011; further: on the % scale 0 is the no-effect control and ±100 the full control effect; nearly all actives have a fitted effect of over 75% in size
Target sequence (Q96KQ7 913-1193 limits assumed): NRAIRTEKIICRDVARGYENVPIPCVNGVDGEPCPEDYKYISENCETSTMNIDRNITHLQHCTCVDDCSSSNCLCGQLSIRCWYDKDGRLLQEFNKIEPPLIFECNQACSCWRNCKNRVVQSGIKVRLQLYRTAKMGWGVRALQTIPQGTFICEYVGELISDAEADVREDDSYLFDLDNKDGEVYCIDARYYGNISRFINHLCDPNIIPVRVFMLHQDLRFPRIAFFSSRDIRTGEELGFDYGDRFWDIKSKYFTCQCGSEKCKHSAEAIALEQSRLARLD
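Methyltransferase reactions run at room temperature for 2 h (20 nM enzyme, 500 nM biotin-H3K9 peptide, 20 uM SAM) after a 15 min compound preincubation; product detected by AlphaScreen beads and anti-H3K9me1 antibody.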
BAZ2B block = qHTS Assay for Inhibitors of BAZ2B. AlphaScreen BAZ2B-H3K14Ac peptide displacement. Potency, µM (series often up to 114 µM), for the others: at the highest dose activity change, negative = inhibition, most hits filed as inhibitors. 360,000 compounds, 4.4% hits; further: on the % scale 0 is the no-effect control and ±100 the full control effect; nearly all actives have a fitted effect of over 60% in size
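AlphaScreen luminescence quantifies BAZ2B engagement of H3K14Ac peptide; the protein and biotinylated peptide are both at 50 nM final, buffer PBS pH 7.4 with 0.01% Tween-20, all steps at room temperature.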
HP1b binding inh = HTS for Inhibitors of HP1-beta Chromodomain Interactions with Methylated Histone Tails. Chromobox protein homolog 1 (Homo sapiens), P83916. AlphaScreen HP1-beta / biotin-H3K9me3 peptide binding. Potency, µM (top dose mostly 114 µM), for the others: at the highest dose activity change, negative = inhibition, usual class: inhibitors. 390,000 compounds, 0.56% hits; further: nearly all actives have a fitted effect of over 70% in size
Target sequence (P83916 whole entry, looked up): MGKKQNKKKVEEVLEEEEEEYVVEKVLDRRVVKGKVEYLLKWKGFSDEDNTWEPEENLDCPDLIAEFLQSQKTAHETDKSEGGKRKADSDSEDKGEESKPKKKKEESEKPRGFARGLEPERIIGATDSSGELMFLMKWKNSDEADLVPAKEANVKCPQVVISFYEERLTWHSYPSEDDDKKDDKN
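AlphaScreen: HP1-beta (50 nM) preformed 30 min with biotin-H3(1-18)K9me3 peptide (50 nM) in PBS pH 7.4, 0.01% Tween-20. Compound added for 30 min at RT, then streptavidin donor/nickel chelate acceptor beads (10 ug/mL) for 30 min.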
Sfp inh = qHTS Assay for Inhibitors of Bacillus subtilis Sfp phosphopantetheinyl transferase (PPTase); Biochemical Sfp PPTase activity, qHTS; Potency, µM, inactives show largest response in the series, negative = inhibition, hits mostly inhibitors; 310,000 compounds, 3.5% hits;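 further: the enzyme is Sfp with the accession as filed and its product quenches rhodamine fluorescence; 0% = enzyme reaction without inhibitor and -100% = no enzyme wells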
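Fluorescence-quenching assay with 15 nM Sfp, 5 uM rhodamine-CoA and 12.5 uM BHQ-2-labelled ybbR peptide in pH 7.6 Hepes/MgCl2 buffer. Enzyme was pre-incubated with compound for 15 min at room temperature. Rate was taken from the 30-min fluorescence change (525/598 nm).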
JMJD2A Tudor = qHTS Assay for Inhibitors of JMJD2A-Tudor Domain. AlphaScreen JMJD2A-Tudor / H3K4me3 peptide binding. Potency, µM (highest dose often 114 µM), inactives show at the top dose activity change, negative = inhibition, usual class: inhibitors. 390,000 compounds, 4.4% hits. AID 504339, 2011; further: on the % scale 0 is the no-effect control and ±100 the full control effect; nearly all actives have a fitted effect of over 50% in size
ALOX12 inh = Primary qHTS assay for inhibitors of human arachidonate 12S-lipoxygenase (ALOX12): Round 2. AID 1671190, 2021. purified 12hLO, xylenol orange hydroperoxide absorbance. Polyunsaturated fatty acid lipoxygenase ALOX12 (Homo sapiens), P18054. Potency, µM (series often up to 108 µM), without a hit: at the highest dose activity change, negative = inhibition, usual class: inhibitors. 580,000 compounds, 1.1% hits; further: on the % scale 0 is the no-effect control and ±100 the full control effect
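Purified human 12hLO (150 nM final) in 25 mM Hepes, 0.01% Triton X-100, pH 7.0 was preincubated 15 min at room temperature with compound. Then 40 uM arachidonic acid was added, 30 min. Hydroperoxide was read by Fe-XO absorbance ratio 573/405 nm.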
* marks the source's active call; other numbers are inactive results; ? = inconclusive; nt = no result shown; ! = not active in a repeat; [ ] = remark or other dose. Only some compounds are listed: those with a hit (about 8.7% of all), similar ones and a draw of the others. The call rests on the fitted dose curve; in most records, active means well fitted curve in the direction sought with a large enough effect; inconclusive means small, poorly fitted or top-dose-only effect, or another doubt; inactive means no such curve, though single readings can be large; an effect the other way counts as inactive or inconclusive. Potency means the concentration at half of the fitted maximal effect.

SMILES | G9a inh | BAZ2B block | HP1b binding inh | Sfp inh | JMJD2A Tudor | ALOX12 inh
COC(=O)c1cc2c(Br)cc(OC)c(OC)c2[nH]1 | nt | nt | nt | nt | nt | -1%
CCC1(C)Cc2ccccc2-c2c1c(=O)n(-c1ccc(C)cc1)c1nnnn21 (stereo unspecified) | 50µM* | 1% | 26% | -1% | -6% | 0%
O=C(NCCCN1CCc2ccccc2C1)C1CCN(S(=O)(=O)N2CCCC2)CC1 | 27%[0.501 µM] | 50µM* | 16% | -9% | -25% | 15%
CCCCCCCCCCCCCCCC[n+]1cccc2ccccc21 | 6.3µM* | 50µM* | -13% | 25µM* | ? | ?
CCOc1cccc(C(=O)NC(=S)Nc2cccc(NC(=O)c3ccccc3Cl)c2)c1 | -47%[59 µM] | 79µM* | 6% | 14% | -8% | 11µM*
CCCC1CC(CSC(=N)N)OC1=O (stereo unspecified) | 23%[59 µM] | 12% | 13% | -2% | -9% | -14%
COc1cc(SC#N)ccc1N=Cc1c(C)[nH]n(-c2ccc(C)cc2C)c1=O | 13µM* | -38% | 7% | -11% | -28% | -1%
CCCCCCCCS(=O)CCCCO (stereo unspecified) | nt | nt | nt | nt | nt | 4%
COc1ccc(OC)c(-c2csc(NC(=O)c3nn(C(C)C)c(=O)c4ccccc34)n2)c1 | nt | nt | nt | nt | nt | 15%
N#CC1=C(N)Oc2c(ccc3ccccc23)C1c1cccs1 (stereo unspecified) | 7.1µM* | ? | -5% | 50µM* | -30% | nt
Cc1cccc(-c2n[nH]c(=S)n2Cc2ccccc2)c1 | 0.71µM* | -31% | 9% | 79µM* | 40µM* | ?
Cc1ccc(NC(=O)CC2Oc3ccc(C)cc3NC2=O)cc1 (stereo unspecified) | ? | -24% | 10% | 3% | -17% | 9%[57.4 µM]
Cc1nn(-c2ccccc2)c(Cl)c1/C=N/Nc1ccc(S(=O)(=O)Nc2ccccc2C(=O)O)cc1[N+](=O)[O-] | 20µM* | 14µM* | ? | -21% | 50µM* | ?
CC(C)Sc1nc2c(c(=O)[nH]c(=O)n2C)n1CC(O)COc1ccccc1 (stereo unspecified) | 22µM* | 3% | -12% | ? | -2% | -13%
CC(=O)C1=C(O)C(=O)N(c2ccc(Br)cc2)C1c1ccc(Cl)cc1 (stereo unspecified) | 18%[0.501 µM] | -36% | 15% | 17% | -32% | ?
CCC(=O)Nc1nc(C)c(-c2csc(Nc3cccc(O)c3)n2)s1 | 40µM* | ? | -14% | ? | 40µM* | ?
S=C(NCCCN1CCOCC1)N1CCN(c2nc(-c3ccc(Cl)cc3)cs2)CC1 | -1% | -13% | -25% | 21% | ? | ?
CCOC(=O)C1(N(CC)CC)Sc2cc(C)ccc2NC1=O (stereo unspecified) | ? | ? | 5% | 10% | -9%[57.1 µM] | 43%
CC(c1cc2ccccc2o1)N(C)Cc1nnc(-c2ccccc2)o1 (stereo unspecified) | nt | nt | nt | nt | nt | 22%
CCCCn1c(N)c(N(CCOC)C(=O)C2CCN(C(=O)c3ccc(F)cc3)CC2)c(=O)[nH]c1=O | -29% | -6% | 9% | nt | -3% | -1%
CCN1C(=NCc2ccco2)N[C@@H](c2cccc(F)c2)C(C(=O)OC)=C1C | 40µM*! | -39% | 47% | -5% | ? | ?
COc1cccc(Nc2cnc3ccc(-c4ccccc4OC)nn23)c1 | nt | nt | nt | nt | nt | -9%[176 µM]
CCOC(=O)c1[nH]c2ccc(OC)cc2c1NC(=O)c1nonc1C | -6% | 2% | 22% | 13% | -1% | 0%
COc1cc(OC)c(OC)cc1/C=C1\Oc2cc(OCC(=O)N3Cc4ccccc4C[C@H]3C(=O)O)ccc2C1=O | -7%[12.7 µM] | -34% | 23% | 19% | -22% | nt
CCCOc1ccc(C2C(C(=O)c3ccc(C)o3)=C(O)C(=O)N2CCN2CCOCC2)cc1OC (stereo unspecified) | ? | 4% | 15% | -22% | 22µM* | ?
